Values joined by “and” are separate entries in the source; they are usually repeats but may differ in a detail not shown here. Equal entries are not always repeated. Results filed as inconclusive are left out. A call without a number means that no potency is given here. The source holds several records for some structures; these can differ, active in one and inactive in another. Active and inactive are the calls of the source. Unless noted, calls follow the shape of the dose curve; as a rule, active = well fitted curve in the direction sought with a large enough effect in the repeat runs; inconclusive = weak or mixed curves; inactive = no such curve, though single readings can be large; an effect the other way counts as inactive or inconclusive.
Legend:
[1] = qHTS assay to identify small molecule antagonists of the peroxisome proliferator-activated receptor delta (PPARd) signaling pathway - cell viability counter screen (AID 743213); conditions: PPARd-bla HEK293H viability, CellTiter-Glo luminescence, 17 h; series mostly up to 62 µM; also: nearly all actives have a fitted effect of over 50% in size; also: potency is read from the fitted curve at half-maximal effect
Summary of the method: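 PPARd-bla HEK293H cells (3000/well) got compound plus 300 nM L165041 agonist for 17 h at 37 C. Viability in the same wells came from CellTiter-Glo luminescence after 30 min at room temperature.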

[2] = target: Bile acid receptor (Homo sapiens) (UniProt Q96RI1); assay: qHTS assay to identify small molecule antagonists of the farnesoid-X-receptor (FXR) signaling pathway (AID 743217; active = well fitted inhibition curve with a large enough effect in the signal ratio in the repeat runs, not every such curve was filed as active; the % refers to the signal ratio); conditions: HEK293T FXR-UAS-bla, beta-lactamase ratio, CDCA-stimulated, 16 h; series mostly up to 62.6 µM
Summary of the method: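 In this cell-based antagonist screen, inhibition of CDCA-driven (50 uM final) UAS-beta-lactamase expression in HEK 293T cells was measured by FRET fluorescence following 16 h compound exposure at 37 °C.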

[3] = target: Bile acid receptor (Homo sapiens) (UniProt Q96RI1); assay: qHTS assay to identify small molecule agonists of the farnesoid-X-receptor (FXR) signaling pathway (AID 743220; active = well fitted activation curve with a large enough effect in the signal ratio in the repeat runs, not every such curve was filed as active; the % refers to the signal ratio); conditions: HEK293T FXR-UAS-bla, beta-lactamase FRET ratio, 16 h; series mostly up to 62.6 µM
Summary of the method: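 Beta-lactamase reporter under UAS control in GeneBLAzer FXR HEK 293T cells (5000/well) measured with LiveBLAzer FRET substrate after 2 h at room temperature. Compound exposure lasted 16 h at 37C.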

[4] = qHTS assay to identify small molecule antagonists of the farnesoid-X-receptor (FXR) signaling pathway - cell viability counter screen (AID 743221; active = well fitted cell-killing curve with a large enough effect in the repeat runs, not every such curve was filed as active; also: nearly all actives have a fitted effect of over 50% in size; also: potency is read from the fitted curve at half-maximal effect); conditions: FXR-bla HEK293T viability, CellTiter-Glo luminescence, 16 h; series mostly up to 62.6 µM
Summary of the method: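 Multiplexed counter screen: viability of FXR-bla HEK 293T cells under agonist stimulation by chenodeoxycholic acid (50 uM, final) and test compound for 16 h at 37 C, measured by CellTiter-Glo luminescence in the reporter wells.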

[5] = target: Vitamin D3 receptor (Homo sapiens) (UniProt P11473); assay: qHTS assay to identify small molecule antagonists of the vitamin D receptor (VDR) signaling pathway (AID 743223; active = well fitted inhibition curve with a large enough effect in the signal ratio in the repeat runs, not every such curve was filed as active; the % refers to the signal ratio; also: potency is read from the fitted curve at half-maximal effect); conditions: VDR-UAS-bla HEK293T, beta-lactamase FRET ratio, 16 h; series mostly up to 61 µM
Summary of the method: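 Cells carrying a VDR-driven beta-lactamase reporter (VDR-bla) were co-treated with compound and 3 nM final 1alpha,25-dihydroxyvitamin D3 for 16 h at 37C; reporter activity was measured as FRET substrate fluorescence after 2 h at room temperature.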

[6] = qHTS assay to identify small molecule agonists of the vitamin D receptor (VDR) signaling pathway - cell viability counter screen (AID 743224); conditions: VDR-bla HEK293T viability, CellTiter-Glo luminescence, 16 h; series mostly up to 62.6 µM; also: nearly all actives have a fitted effect of over 50% in size; also: potency is read from the fitted curve at half-maximal effect
Summary of the method: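 Here cell health was gauged by luminescent ATP detection (CellTiter-Glo, 30 min RT) in VDR-bla cells that had been incubated with test compounds for 16 h at 37C and 5% CO2.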

[7] = qHTS assay to identify small molecule antagonists of the vitamin D receptor (VDR) signaling pathway - cell viability counter screen (AID 743225); conditions: VDR-bla HEK293T viability, CellTiter-Glo luminescence, 16 h; series mostly up to 61 µM; also: nearly all actives have a fitted effect of over 50% in size; also: potency is read from the fitted curve at half-maximal effect
Summary of the method: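 HEK293T VDR-bla; cpd + 1a,25-(OH)2D3 3 nM final, 16 h 37C/5% CO2; B/G FRET substrate 2 h RT; then CellTiter-Glo 30 min RT, luminescence.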

[8] = qHTS assay to identify small molecule agonists of the NFkB signaling pathway - cell viability counter screen (AID 1159515; calls by dose curve; also: nearly all actives have a fitted effect of over 55% in size; also: potency is read from the fitted curve at half-maximal effect); conditions: NFkB-bla ME-180 viability, CellTiter-Glo luminescence, 5 h; series mostly up to 61 µM
Summary of the method: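 5 hr compound treatment of NFkB-bla ME-180 cells (2,000/well, seeded overnight beforehand), followed by reporter substrate for 1.5 hr. CellTiter-Glo added afterward; luminescence after 30 min RT.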

[9] = qHTS assay to identify small molecule agonists of the endoplasmic reticulum stress response signaling pathway (AID 1159516; active = well fitted activation curve with a large enough effect in the signal ratio in the repeat runs, not every such curve was filed as active; the % refers to the signal ratio); conditions: ESRE-bla HeLa, ER stress beta-lactamase reporter, 5 h; series mostly up to 61 µM
Summary of the method: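 Reporter HeLa cells (ESRE-beta-lactamase) underwent 5 hr compound incubation at 37 C and 5% CO2 in quantitative HTS format. Detection followed 2 hr of FRET substrate loading at room temperature.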

[10] = qHTS assay to identify small molecule agonists of the endoplasmic reticulum stress response signaling pathway - cell viability counter screen (AID 1159517; calls by dose curve; also: nearly all actives have a fitted effect of over 50% in size; also: potency is read from the fitted curve at half-maximal effect); conditions: ESRE-bla HeLa viability, CellTiter-Glo luminescence, 5 h; series mostly up to 61 µM
Summary of the method: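 Cells, HeLa ESRE-bla; density, 1,500/well; dosing, 5 hr at 37 C, 5% CO2; readout, CellTiter-Glo luminescence after 30 min RT.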

[11] = qHTS assay to identify small molecule antagonists of the retinoid-related orphan receptor gamma (ROR-gamma) signaling pathway - cell viability counter screen (AID 1159520); conditions: Tet-on RORgamma CHO cells viability, ATP luminescence, 16 h; series mostly up to 92.4 µM; also: nearly all actives have a fitted effect of over 50% in size; also: potency is read from the fitted curve at half-maximal effect
Summary of the method: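 Cytotoxicity was read from cellular ATP (CellTiter-Glo luminescence) after 16 hr at 37 C with 1 uM doxycycline induction. The inducer was added 2 hr after compound transfer to Tet-on ROR gamma CHO cells.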

[12] = target: Nuclear receptor ROR-gamma (Homo sapiens) (UniProt P51449); assay: qHTS assay to identify small molecule antagonists of the retinoid-related orphan receptor gamma (ROR-gamma) signaling pathway (AID 1159521; also: nearly all actives have a fitted effect of over 50% in size; also: potency is read from the fitted curve at half-maximal effect); conditions: Tet-on RORgamma CHO cells, RORE-luciferase, 16 h; series mostly up to 92.4 µM
Summary of the method: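 Cells were plated, rested 4 h at 37 C, exposed to compounds for 2 h, then given 1 uM final doxycycline hyclate to induce RORγ expression. After 16 h, ONE-Glo luminescence from the ROR response element reporter was measured.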

[13] = qHTS assay to identify small molecule agonists of the AP-1 signaling pathway - cell viability counter screen (AID 1159525; calls by dose curve; also: nearly all actives have a fitted effect of over 55% in size; also: potency is read from the fitted curve at half-maximal effect); conditions: ME-180 AP-1-bla cells viability, ATP luminescence, 5 h; series mostly up to 76.8 µM
Summary of the method: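 Luminescent ATP readout (Cell Titer Glo, 30 min RT), normalised to DMSO and tetra n-octyl ammonium bromide controls. Cells were ME-180 AP-1-bla in 0.5% dialyzed FBS Opti-MEM, with a 5 h, 37 °C compound exposure.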

[14] = qHTS assay to identify small molecule agonists of the AP-1 signaling pathway (AID 1159526; calls by dose curve); conditions: ME-180 (cervical carcinoma) AP-1-bla reporter, beta-lactamase FRET ratio, 5 h; series mostly up to 76.8 µM
[15] = target: Peroxisome proliferator-activated receptor delta (Homo sapiens) (UniProt Q03181); assay: qHTS assay to identify small molecule agonists of the peroxisome proliferator-activated receptor delta (PPARd) signaling pathway (AID 743212; calls by dose curve); conditions: HEK293H PPARd-UAS-bla, beta-lactamase FRET ratio, 17 h; series mostly up to 62.6 µM
Summary of the method: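 HEK293H UAS-bla reporter cells, human PPARd system; compounds delivered in DMSO after 5 h plating, then at 37 C. Beta-lactamase FRET read, 2 h RT substrate step.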

[16] = qHTS assay to identify small molecule agonists of the farnesoid-X-receptor (FXR) signaling pathway - cell viability counter screen (AID 743218); conditions: FXR-bla HEK293T viability, CellTiter-Glo luminescence, 16 h; series mostly up to 62.6 µM; also: nearly all actives have a fitted effect of over 45% in size; also: potency is read from the fitted curve at half-maximal effect
Summary of the method: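 After 16 h at 37 C with test compounds, FXR-bla HEK 293T cells were given LiveBLAzer B/G substrate for 2 h at RT and then CellTiter-Glo; luminescence was taken after 30 min.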

[17] = qHTS assay to identify small molecule agonists of the RXR signaling pathway - cell viability counter screen (AID 1159529); conditions: RXR-alpha-bla HEK293T viability, CellTiter-Glo, 16 h; series mostly up to 76.8 µM; also: nearly all actives have a fitted effect of over 50% in size; also: potency is read from the fitted curve at half-maximal effect
Summary of the method: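 Steps: seed RXR-alpha-UAS-bla HEK 293T cells in assay medium containing 2% charcoal-stripped FBS; incubate 5 hr; add compounds in DMSO; incubate 16 hr at 37 C; after the bla read, add CellTiter-Glo and read luminescence at 30 min.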

[18] = target: Retinoic acid receptor RXR-alpha (Homo sapiens) (UniProt P19793); assay: qHTS assay to identify small molecule agonists of the RXR signaling pathway (AID 1159527; calls by dose curve; also: nearly all actives have a fitted effect of over 35% in size); conditions: HEK293T RXRa-UAS-bla, beta-lactamase ratio, 16 h; series mostly up to 76.8 µM
Summary of the method: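 Cells plated at 2,000/well, rested 5 hr at 37 C, pin-dosed with DMSO compound solutions, incubated 16 hr, then loaded with B/G FRET substrate for 2 hr at RT before dual-emission fluorescence reading.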

[19] = target: Vitamin D3 receptor (Homo sapiens) (UniProt P11473); assay: qHTS assay to identify small molecule agonists of the vitamin D receptor (VDR) signaling pathway (AID 743222; calls by dose curve); conditions: HEK293T VDR-UAS-bla, beta-lactamase FRET ratio, 16 h; series mostly up to 63.5 µM
Summary of the method: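 VDR-bla cells were seeded, left 4 h, treated with compounds in DMSO for 16 h, incubated 2 h at RT with B/G FRET substrate, and read for fluorescence.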

Bile acid receptor (Homo sapiens), sequence (Q96RI1 whole entry, looked up): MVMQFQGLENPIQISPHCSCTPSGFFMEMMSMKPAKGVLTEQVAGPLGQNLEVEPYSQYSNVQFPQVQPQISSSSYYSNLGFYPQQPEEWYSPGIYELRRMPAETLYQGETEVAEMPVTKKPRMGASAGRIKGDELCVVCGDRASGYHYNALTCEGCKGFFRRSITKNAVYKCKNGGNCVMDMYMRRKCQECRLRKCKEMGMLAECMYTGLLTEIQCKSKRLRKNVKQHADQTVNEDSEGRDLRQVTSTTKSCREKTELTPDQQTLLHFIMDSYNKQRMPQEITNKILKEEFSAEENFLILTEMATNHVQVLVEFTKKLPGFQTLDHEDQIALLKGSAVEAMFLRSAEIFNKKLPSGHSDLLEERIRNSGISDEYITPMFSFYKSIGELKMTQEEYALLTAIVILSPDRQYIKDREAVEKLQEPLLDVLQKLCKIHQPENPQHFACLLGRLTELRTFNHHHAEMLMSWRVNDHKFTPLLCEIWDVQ
Vitamin D3 receptor (Homo sapiens), sequence (P11473 whole entry, looked up): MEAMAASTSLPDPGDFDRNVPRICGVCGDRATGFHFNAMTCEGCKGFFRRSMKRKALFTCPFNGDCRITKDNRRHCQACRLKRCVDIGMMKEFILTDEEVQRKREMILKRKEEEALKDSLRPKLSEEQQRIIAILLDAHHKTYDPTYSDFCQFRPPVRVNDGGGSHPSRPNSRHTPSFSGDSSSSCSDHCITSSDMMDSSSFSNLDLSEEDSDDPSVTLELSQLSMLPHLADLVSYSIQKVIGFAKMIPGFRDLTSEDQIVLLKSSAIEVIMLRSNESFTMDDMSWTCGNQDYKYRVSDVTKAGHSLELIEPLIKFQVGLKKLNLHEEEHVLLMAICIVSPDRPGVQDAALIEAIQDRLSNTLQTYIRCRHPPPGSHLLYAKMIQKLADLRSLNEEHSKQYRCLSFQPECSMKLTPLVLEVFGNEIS
Peroxisome proliferator-activated receptor delta (Homo sapiens), sequence (Q03181 whole entry, looked up): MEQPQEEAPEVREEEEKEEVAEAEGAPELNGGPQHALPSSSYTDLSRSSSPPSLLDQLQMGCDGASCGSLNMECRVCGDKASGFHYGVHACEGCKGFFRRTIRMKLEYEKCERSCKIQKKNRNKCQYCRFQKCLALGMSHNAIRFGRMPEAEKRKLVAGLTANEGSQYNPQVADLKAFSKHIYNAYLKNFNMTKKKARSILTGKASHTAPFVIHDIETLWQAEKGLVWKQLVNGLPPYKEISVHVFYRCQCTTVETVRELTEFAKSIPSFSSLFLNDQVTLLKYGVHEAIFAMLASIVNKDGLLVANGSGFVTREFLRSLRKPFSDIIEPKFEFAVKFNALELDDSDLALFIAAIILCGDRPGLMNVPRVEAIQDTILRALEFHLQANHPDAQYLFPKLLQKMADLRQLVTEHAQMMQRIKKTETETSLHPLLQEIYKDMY
Retinoic acid receptor RXR-alpha (Homo sapiens), sequence (P19793 whole entry, looked up): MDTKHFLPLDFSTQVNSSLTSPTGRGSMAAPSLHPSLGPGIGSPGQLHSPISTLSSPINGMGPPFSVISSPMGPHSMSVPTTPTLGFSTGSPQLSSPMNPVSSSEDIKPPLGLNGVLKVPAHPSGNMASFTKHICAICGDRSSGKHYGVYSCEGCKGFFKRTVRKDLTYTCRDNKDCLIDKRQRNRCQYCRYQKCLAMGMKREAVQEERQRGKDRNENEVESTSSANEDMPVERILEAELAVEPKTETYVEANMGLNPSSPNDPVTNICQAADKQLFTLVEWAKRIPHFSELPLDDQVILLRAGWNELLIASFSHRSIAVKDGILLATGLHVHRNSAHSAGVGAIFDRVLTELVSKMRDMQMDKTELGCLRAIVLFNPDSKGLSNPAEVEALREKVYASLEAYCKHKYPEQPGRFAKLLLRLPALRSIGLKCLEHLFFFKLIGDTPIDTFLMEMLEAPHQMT

| SMILES | Potency [1] | Potency [2] | Potency [3] | Potency [4] | Potency [5] | Potency [6] | Potency [7] | Potency [8] | Potency [9] | Potency [10] | Potency [11] | Potency [12] | Potency [13] | outcome [14] | Potency [15] | Potency [16] | Potency [17] | Potency [18] | outcome [19] |
| --- | --- | --- | --- | --- | --- | --- | --- | --- | --- | --- | --- | --- | --- | --- | --- | --- | --- | --- | --- |
| CCC1(c2ccc(N)cc2)CCC(=O)NC1=O (stereo not drawn) | inactive | inactive | inactive | inactive | inactive | inactive | inactive | inactive | inactive | inactive | inactive | inactive | inactive | inactive | – | – | – | – | – |
| CC(C)(c1ccccc1)c1ccc(O)cc1 | inactive | inactive | inactive | inactive | inactive | inactive | – | 43.3 µM (active) and 54.9 µM (active) | inactive | – | – | 60.6 µM (active) | – | – | inactive | inactive | 43.3 µM (active) and 54.9 µM (active) | – | – |
| CCOP(=O)(O)OCC (tested in a mixture with another compound) | inactive and 19.3 µM (active) | – | – | inactive and 48.6 µM (active) | – | inactive and 17.2 µM (active) | – | inactive and 54.5 µM (active) | inactive | inactive and 24.3 µM (active) | inactive and 54 µM (active) | – | inactive and 48.6 µM (active) | inactive | – | inactive and 43.3 µM (active) | inactive and 17.2 µM (active) | inactive | – |
| CCC(=O)Nc1ccc(Cl)c(Cl)c1 | inactive | – | – | inactive | inactive | inactive | inactive | inactive | inactive | inactive | inactive | – | inactive | inactive | – | inactive | inactive | – | – |
| O=S(=O)(O)C(F)(F)C(F)(F)C(F)(F)C(F)(F)C(F)(F)C(F)(F)C(F)(F)C(F)(F)F | – | – | – | 41.6 µM (active) and 13.8 µM (active) and 6.16 µM (active) | inactive | – | – | inactive | inactive | inactive | inactive | inactive | inactive | inactive | – | 52.3 µM (active) and 49 µM (active) and 33.6 µM (active) | – | – | inactive |
| C=CC(=O)OCC(CC)(COC(=O)C=C)COC(=O)C=C | 13.8 µM (active) | inactive | – | inactive and 43.6 µM (active) | 6.92 µM (active) | 20 µM (active) and 11 µM (active) | 20 µM (active) and 17.4 µM (active) | inactive | inactive | inactive and 24.5 µM (active) | – | 3.15 µM (active) and 6.86 µM (active) | inactive | – | – | inactive and 13.8 µM (active) | – | – | – |
| O=[N+]([O-])c1ccc(Nc2ccccc2)cc1 | – | – | – | inactive | – | inactive | inactive and 49 µM (active) | inactive and 43.6 µM (active) | inactive | inactive and 54.9 µM (active) | inactive | – | inactive | inactive | – | – | – | – | – |

Reference: PubChem BioAssay (Tox21)
